Inconclusive results are not listed. Entries that show only a call come without a potency. Calls of active or inactive are those of the source. Unless noted, calls follow the shape of the dose curve; as a rule, active = well fitted curve in the direction sought with a large enough effect in the repeat runs; inconclusive = weak or mixed curves; inactive = no such curve, though single readings can be large; an effect the other way counts as inactive or inconclusive.
Legend:
[1] = A CellTox Green Cytotoxicity Assay to monitor cytotoxicity in HepG2 cells - 8 hour (AID 1224890); also: nearly all actives have a fitted effect of over 45% in size
Outline: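 Real-time cytotoxicity: fluorescence of a cell-impermeant cyanine dye binding DNA of dead HepG2 cells, measured repeatedly (0–40 h) during compound exposure at 37 C. Cells seeded 600/well with reagent, dosed after 5 h.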

[2] = qHTS assay to identify small molecule antagonists of the androgen receptor (AR) signaling pathway using the MDA cell line in the presence of 0.5 nM R1881 - cell viability counter screen (AID 1259242); also: nearly all actives have a fitted effect of over 45% in size
Outline: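 Live-cell protease activity was measured by CellTiter-Fluor fluorescence after 30 min. Before that, MDA-kb2 MMTV-luciferase cells had 16 hr at 37C without CO2, exposed to test compounds and 0.5 nM R1881 final.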

[3] = target: Estrogen receptor (Homo sapiens) (UniProt P03372); assay: qHTS assay to identify small molecule antagonists of the estrogen receptor alpha (ER-alpha) signaling pathway using the BG1 cell line in the presence of 0.1 nM 17-beta-estradiol (AID 1259244); also: nearly all actives have a fitted effect of over 50% in size
Outline: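 Luciferase luminescence (ONE-Glo, 30 min at room temperature) was read after 22 hr at 37C exposure to compounds plus 17beta-estradiol at 0.1 nM final. Cells were VM7Luc4E2 with endogenous ER-alpha and an ERE-driven luciferase, pre-cultured 5 days in hormone-depleted medium.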

[4] = qHTS assay to identify small molecule HDAC inhibitors (AID 1259364); also: top concentration of the series differs between compounds; nearly all actives have a fitted effect of over 45% in size
Outline: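 Luminescence read after 30 min room-temperature HDAC-Glo incubation measures cellular class I/II HDAC activity. Compounds were applied for 2 hr at 37 C to HCT-116 wild-type cells seeded the day before.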

[5] = qHTS assay to identify small molecule HDAC inhibitors - cell viability counter screen (AID 1259365); also: series mostly up to about 92 µM; nearly all actives have a fitted effect of over 50% in size
Outline: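 Wild-type HCT-116 cells were seeded at 1,500 per well, incubated overnight at 37 C, then exposed to compounds in DMSO for 2hr. Viability was read by CellTiter-Glo luminescence after 30min at room temperature.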

[6] = qHTS assay to identify small molecule agonists of the sonic hedgehog signaling (Shh) pathway - cell viability counter screen (AID 1259366); also: nearly all actives have a fitted effect of over 50% in size
Outline: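 NIH/3T3-derived 3T3 Gli1-Luc cells (stable Gli1-responsive firefly luciferase reporter) were seeded, rested 4 hr at 37 C/5% CO2, then exposed to compounds in DMSO for 24 hr; viability was read by CellTiter-Fluor fluorescence in the same wells.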

[7] = qHTS assay to identify small molecule agonists of the sonic hedgehog signaling (Shh) pathway (AID 1259368; calls by dose curve; also: series mostly up to about 92 µM; nearly all actives have a fitted effect of over 15% in size)
Outline: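 Luminescence was read after 30 min at room temperature with luciferase reagent. Before that, 3T3Gli1-Luc cells (NIH/3T3 clone, stable Gli1-Luc reporter; 2,000/well) were exposed to compounds for 24 hr at 37C, 5% CO2, compounds being added 4 hr post-plating.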

[8] = qHTS assay to identify small molecule antagonists of the sonic hedgehog signaling (Shh) pathway (AID 1259369; calls by dose curve; also: nearly all actives have a fitted effect of over 45% in size; also: potency is read from the fitted curve at half-maximal effect)
Outline: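 Antagonist mode: compound added to 3T3 Gli1-Luc cells followed by conditioned-medium stimulation, 24 h at 37 C, 5% CO2. Inhibition taken as loss of Gli1-driven luciferase luminescence.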

[9] = qHTS assay to identify small molecule agonists of the estrogen receptor beta (ER-beta) signaling pathway - cell viability counter screen (AID 1259380); also: nearly all actives have a fitted effect of over 30% in size
Outline: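 Cell viability counter screen: CellTiter-Glo luminescence (30 min, room temperature) measured in the same wells as the beta-lactamase readout, after 16 hr compound exposure at 37C of ER-beta-bla HEK293T cells in 2% charcoal-stripped FBS medium.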

[10] = qHTS assay to identify small molecule antagonists of the estrogen receptor beta (ER-beta) signaling pathway - cell viability counter screen (AID 1259382); also: series mostly up to about 92 µM; nearly all actives have a fitted effect of over 55% in size
Outline: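 Cytotoxicity was measured in the same wells by CellTiter-Glo luminescence after 30 min at room temperature. Cells were ER-beta-bla HEK293T in charcoal-stripped serum, given compound together with 1 nM E2 and incubated 16 h at 37C.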

[11] = target: Estrogen receptor (Homo sapiens) (UniProt P03372); assay: qHTS assay to identify small molecule agonists of the estrogen receptor alpha (ER-alpha) signaling pathway in the presence of an antagonist (AID 1259383; calls by dose curve; also: top concentration of the series differs between compounds; nearly all actives have a fitted effect of over 15% in size)
Outline: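 Agonist-mode confirmation run in the presence of 10.0nM (final) ICI-182,780 antagonist. The reporter was ERE-driven luciferase in VM7Luc4E2 cells, grown in charcoal-stripped serum. Cells were exposed to 15-concentration compound series for 22hr, then ONE-Glo luminescence was read.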

[12] = qHTS assay to identify small molecule agonists or antagonists of the thyroid stimulating hormone receptor (TSHR) signaling pathway - wild type cell line counter screen (AID 1259384; calls by dose curve)
Outline: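 Wild-type Hek293 cells, 800/well, 18 h at 37C, then compound with Ro20-1724 for 30 min RT. cAMP by HTRF (cAMP-d2/anti-cAMP cryptate), 1 h RT, fluorescence read. 15 concentrations, triplicates.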

[13] = target: Estrogen receptor beta (Homo sapiens) (UniProt Q92731); assay: qHTS assay to identify small molecule agonists of the estrogen receptor beta (ER-beta) signaling pathway (AID 1259377; active = well fitted activation curve with a large enough effect in the signal ratio in the repeat runs, not every such curve was filed as active; the % refers to the signal ratio)
Outline: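 ER-beta-UAS-bla HEK293T (GripTite) cells carrying a UAS-driven beta-lactamase reporter, in medium with 2% charcoal-stripped FBS, were exposed to compounds for 16 hr at 37C; LiveBLAzer B/G FRET substrate was then added and fluorescence read after 2 hours at room temperature.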

[14] = qHTS assay to identify small molecule antagonists of the sonic hedgehog signaling (Shh) pathway - cell viability counter screen (AID 1259367); also: nearly all actives have a fitted effect of over 55% in size
Outline: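 Tox21 library chemicals were tested on a Gli1-Luc NIH/3T3 clone (2,000 cells/well) stimulated by conditioned medium; viability was quantified as fluorescence from CellTiter-Fluor reagent added at 23 hr.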

[15] = qHTS assay to identify small molecule agonists of the androgen receptor (AR) signaling pathway in the presence of an antagonist - cell viability counter screen (AID 1259379);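 also: MDA-kb2 human breast cancer cells carrying an MMTV luciferase reporter; series mostly up to about 92 µM; nearly all actives have a fitted effect of over 25% in size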
Outline: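 Cytotoxicity counter-screen run in the same wells as the nilutamide-challenged (3.0 µM final) AR agonist assay in MDA-kb2 cells. Compounds tested at 15 concentrations for 16 h, 37 °C without CO2; CellTiter-Fluor fluorescence read.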

[16] = target: Estrogen receptor beta (Homo sapiens) (UniProt Q92731); assay: qHTS assay to identify small molecule antagonists of the estrogen receptor beta (ER-beta) signaling pathway (AID 1259378; active = well fitted inhibition curve with a large enough effect in the signal ratio in the repeat runs, not every such curve was filed as active; the % refers to the signal ratio)
Outline: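 ER-beta-UAS-bla HEK293T cells in 2% charcoal-stripped FBS medium treated with compound plus 1nM final 17-beta-estradiol for 16 hr at 37C. Beta-lactamase reporter read by FRET substrate fluorescence after 2 hours at room temperature.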

[17] = target: Androgen receptor (Homo sapiens) (UniProt P10275); assay: qHTS assay to identify small molecule antagonists of the androgen receptor (AR) signaling pathway using the MDA cell line in the presence of 0.5 nM R1881 (AID 1259243); also: nearly all actives have a fitted effect of over 50% in size
Outline: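 Luminescent reporter readout (ONE-Glo, 30 min, room temperature) after 16 hr co-treatment of MDA-kb2 cells with test compounds and 0.5 nM R1881 final, at 37C without CO2. The MMTV-driven luciferase responds to both AR and GR.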

[18] = target: Androgen receptor (Homo sapiens) (UniProt P10275); assay: qHTS assay to identify small molecule agonists of the androgen receptor (AR) signaling pathway in the presence of an antagonist (AID 1259381; calls by dose curve; also: nearly all actives have a fitted effect of over 15% in size)
Outline: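 Agonist-mode confirmation run against 3.0 uM final nilutamide: compounds titrated at 15 concentrations onto MDA-kb2 MMTV-luciferase reporter cells. Luminescence measured with ONE-Glo following 16 hr incubation, 37C, 0% CO2.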

[19] = qHTS assay to identify small molecule antagonists of the estrogen receptor alpha (ER-alpha) signaling pathway using the BG1 cell line in the presence of 0.1 nM 17-beta-estradiol - cell viability counter screen (AID 1259241); also: nearly all actives have a fitted effect of over 40% in size
Outline: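 VM7Luc4E2 cells (endogenous ER-alpha, 4×ERE-luciferase), hormone-starved 5 days in charcoal-stripped FBS, were treated with compounds plus 0.1 nM 17beta-estradiol for 22 hr at 37C; viability read in same wells as CellTiter-Fluor live-cell protease fluorescence.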

Estrogen receptor beta (Homo sapiens), sequence (Q92731 whole entry, looked up): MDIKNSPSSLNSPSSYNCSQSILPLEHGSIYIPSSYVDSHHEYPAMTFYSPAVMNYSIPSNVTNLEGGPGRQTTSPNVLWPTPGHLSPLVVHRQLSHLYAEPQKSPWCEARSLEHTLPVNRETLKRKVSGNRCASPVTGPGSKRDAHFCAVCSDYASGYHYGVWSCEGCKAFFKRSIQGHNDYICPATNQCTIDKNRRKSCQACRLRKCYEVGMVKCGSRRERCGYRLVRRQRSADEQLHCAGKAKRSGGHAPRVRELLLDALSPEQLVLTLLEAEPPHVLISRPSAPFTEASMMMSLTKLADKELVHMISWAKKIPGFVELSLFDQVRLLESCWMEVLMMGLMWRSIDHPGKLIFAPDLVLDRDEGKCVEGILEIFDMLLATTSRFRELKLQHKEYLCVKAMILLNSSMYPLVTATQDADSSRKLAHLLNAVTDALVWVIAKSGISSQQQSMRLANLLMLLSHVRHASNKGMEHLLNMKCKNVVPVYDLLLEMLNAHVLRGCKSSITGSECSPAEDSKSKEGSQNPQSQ
Estrogen receptor (Homo sapiens), sequence (P03372 whole entry, looked up): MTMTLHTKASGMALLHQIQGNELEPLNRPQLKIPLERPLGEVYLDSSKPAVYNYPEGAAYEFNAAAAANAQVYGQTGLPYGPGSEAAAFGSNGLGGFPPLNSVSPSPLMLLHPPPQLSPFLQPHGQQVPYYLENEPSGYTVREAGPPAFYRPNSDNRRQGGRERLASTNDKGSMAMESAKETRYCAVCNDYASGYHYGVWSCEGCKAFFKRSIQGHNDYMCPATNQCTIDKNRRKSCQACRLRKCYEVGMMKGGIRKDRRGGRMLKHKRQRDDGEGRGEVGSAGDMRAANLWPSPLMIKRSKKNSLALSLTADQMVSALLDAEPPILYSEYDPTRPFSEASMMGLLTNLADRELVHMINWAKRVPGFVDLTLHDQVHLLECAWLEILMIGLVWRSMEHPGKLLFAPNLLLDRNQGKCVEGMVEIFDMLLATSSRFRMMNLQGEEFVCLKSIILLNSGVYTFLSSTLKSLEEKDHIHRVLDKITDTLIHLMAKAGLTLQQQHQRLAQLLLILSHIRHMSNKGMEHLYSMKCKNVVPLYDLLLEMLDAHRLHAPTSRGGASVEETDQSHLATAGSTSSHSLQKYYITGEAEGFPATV
Androgen receptor (Homo sapiens), sequence (P10275 whole entry, looked up): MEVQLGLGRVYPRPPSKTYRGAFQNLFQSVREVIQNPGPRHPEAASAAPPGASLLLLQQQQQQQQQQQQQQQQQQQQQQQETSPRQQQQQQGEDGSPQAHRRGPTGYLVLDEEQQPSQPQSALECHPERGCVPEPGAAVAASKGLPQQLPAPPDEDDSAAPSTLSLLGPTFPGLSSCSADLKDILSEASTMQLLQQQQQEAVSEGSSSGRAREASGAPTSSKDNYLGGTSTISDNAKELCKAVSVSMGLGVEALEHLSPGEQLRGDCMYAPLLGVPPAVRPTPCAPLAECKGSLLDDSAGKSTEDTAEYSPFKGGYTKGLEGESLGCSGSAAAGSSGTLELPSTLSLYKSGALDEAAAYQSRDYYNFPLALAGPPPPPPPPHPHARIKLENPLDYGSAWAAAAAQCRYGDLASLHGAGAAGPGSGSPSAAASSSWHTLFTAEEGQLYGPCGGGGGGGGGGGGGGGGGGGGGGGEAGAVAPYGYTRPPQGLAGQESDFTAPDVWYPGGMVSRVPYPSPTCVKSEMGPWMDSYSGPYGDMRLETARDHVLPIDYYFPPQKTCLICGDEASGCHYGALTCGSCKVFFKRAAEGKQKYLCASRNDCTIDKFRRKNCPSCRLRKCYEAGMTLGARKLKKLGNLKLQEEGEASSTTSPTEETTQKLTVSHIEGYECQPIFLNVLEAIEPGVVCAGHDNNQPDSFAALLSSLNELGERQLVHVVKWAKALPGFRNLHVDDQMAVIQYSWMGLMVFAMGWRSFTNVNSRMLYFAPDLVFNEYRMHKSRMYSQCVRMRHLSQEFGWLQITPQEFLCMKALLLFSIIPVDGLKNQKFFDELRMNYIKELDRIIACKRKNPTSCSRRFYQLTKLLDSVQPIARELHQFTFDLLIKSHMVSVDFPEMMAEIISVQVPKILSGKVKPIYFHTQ

SMILES	outcome [1]	outcome [2]	Potency [3]	Potency [4]	outcome [5]	Potency [6]	outcome [7]	Potency [8]	Potency [9]	outcome [10]	outcome [11]	outcome [12]	Potency [13]	Potency [14]	Potency [15]	outcome [16]	Potency [17]	Potency [18]	Potency [19]
CCCCCCN	inactive	inactive	inactive	inactive	inactive	inactive	inactive	61.1 µM (active)	inactive	inactive	inactive	inactive							
CCOc1cc([N+](=O)[O-])c(OCC)cc1N1CCOCC1	inactive	inactive	inactive	inactive	inactive	inactive	inactive	inactive	inactive	inactive	inactive	inactive	inactive						
COc1cc(N)ccc1C	inactive	inactive		inactive	inactive		inactive	inactive	inactive	inactive		inactive	inactive	inactive	inactive				
C[C@@H]1O[C@@H](O[C@@H]2[C@@H](O)[C@H](OCCc3ccc(O)c(O)c3)O[C@H](CO[C@@H]3O[C@H](CO)[C@@H](O)[C@H](O)[C@H]3O)[C@H]2OC(=O)/C=C/c2ccc(O)c(O)c2)[C@H](O)[C@H](O)[C@H]1O	inactive	inactive		inactive	inactive		inactive	inactive		inactive									
O=C1CCCC(=O)O1	inactive	inactive	inactive	inactive	inactive	inactive	inactive	inactive		inactive	inactive	inactive	inactive	inactive	inactive	inactive			
CC(COC(C)(C)C)OCCCO (stereo not given)	inactive	inactive		inactive	inactive	inactive	inactive	inactive	inactive	inactive		inactive	inactive	inactive		inactive			
OCCC(F)(F)C(F)(F)C(F)(F)C(F)(F)C(F)(F)C(F)(F)C(F)(F)C(F)(F)F	inactive	inactive		inactive	inactive	inactive	inactive	inactive	inactive	inactive	inactive		inactive		inactive		inactive	inactive	
O=C(O)Cc1ccc(Cl)cc1Cl		inactive	inactive	inactive	inactive	inactive	inactive		inactive	inactive	inactive	inactive	inactive	inactive		inactive	inactive	inactive	inactive
OC[C@H](Cc1cccc(O)c1)[C@H](CO)Cc1cccc(O)c1	inactive	inactive		inactive	inactive	inactive	inactive	62.6 µM (active)							inactive				

Source: PubChem BioAssay (Tox21)
